Data on 3 compounds can be found in PubChem BioAssay.

Calls of active or inactive are those of the source.

Test [1] relates to PRMT1 (protein arginine N-methyltransferase 1). The test is described as follows: PRMT1 binders on small-molecule microarrays, primary screen, biochemical, small-molecule microarray, 635 nm fluorescence (AID 1088).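 Note: binding of Prmt1 protein to compounds spotted on small-molecule microarray slides.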 To be noted: small-molecule microarray binding, higher = more signal.
Test [2] is described as follows: yeast growth modulation, basal conditions, primary screen, YJM789 clinical isolate, OD600, 24 h (AID 1089).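 Note: growth of clinical yeast isolate S. cerevisiae YJM 789 seeded 1000 cells per well; test concentration not given here.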 To be noted: S. cerevisiae YJM789 growth, higher = more signal, called active from +8 up or from −8 down.
The nature of test [3]: fission yeast growth modulation, primary screen, strain 972, OD600, 24 h, no modulator (AID 1090).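 Note: basal condition with compound alone and no growth modifier present; test concentration not given here.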 To be noted: S. pombe 972 growth, higher = more signal, called active from +8 up or from −8 down.
Test [4] can be described thus: S. cerevisiae growth modulation with rapamycin, primary screen, strain BY4716, OD600, 96 h (AID 1091). Note: test concentration not given here. To be noted: higher = more signal, called active from +8 up or from −8 down.
In test [5] the target is Torsin-1A-interacting protein 2 (Homo sapiens) (UniProt Q8NFQ8). Nature of the test: LULL1 binders on small-molecule microarray, primary screen, cell lysate, human LULL1 lysate, 635/667 nm fluorescence (AID 1092).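 Note: probe is lysate of COS7 cells overexpressing human LULL1; score merges per-feature 667 nm fluorescence with signal-to-noise.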 The note with it: hLULL1 lysate binding, 635 nm fluorescence, higher = more signal.
Test [6] in a line: E. coli growth modulation, two-sided OD650, primary screen, E. coli filamentation project, strain DRC41, 24 h (AID 1093).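 Note: MC1000 strain lacking acrAB efflux and sulA so SOS filamentation is blocked; test concentration not given here.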 To be noted: OD650, 24 h, higher = more signal, called active from +8 up or from −8 down.
The nature of test [7]: small-molecule microarray binders of probe aLefty2, primary screen, biochemical, biotinylated probe, 635/667 nm fluorescence (AID 1094).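 Note: score merges spot fluorescence near 667 nm with spot signal-to-noise ratio.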 To be noted: higher = more signal.
Test [8] deals with Noggin (protein binding on small-molecule microarray). Nature of the test: Noggin binders on small-molecule microarray, primary screen, biochemical, 635/667 nm fluorescence (AID 1095).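 Note: score merges 667 nm feature fluorescence with signal to noise over triplicate slides.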 The note with it: 635 nm fluorescence, higher = more signal.
Test [9] deals with Neurogenic locus notch homolog protein 3 (Homo sapiens) (UniProt Q9UM47). The test is described as follows: NOTCH3 binders on small-molecule microarray, primary screen, biochemical, 635/667 nm fluorescence (AID 1096). To be noted: NOTCH3 binding, 635 nm fluorescence, higher = more signal.
Test [10] in a line: small-molecule microarray binders of probe aEGFR, primary screen, biochemical, biotinylated probe, 635/667 nm fluorescence (AID 1097).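 Note: probe is a biotinylated anti-EGFR antibody binding compounds printed on slides; score combines fluorescence near 667 nm and signal to noise of each spot.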 The note with it: higher = more signal.
Test [11] has as its system Plasmodium falciparum Sir2 (PF13_0152, Sir2A). The test is described as follows: pfSir2 binders on small-molecule microarrays, primary screen, biochemical, small-molecule microarray, 635 nm fluorescence (AID 1098).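 Note: score merges spot fluorescence intensity with its signal-to-noise ratio.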 To be noted: small-molecule microarray binding, fluorescence 635 nm; higher = more signal.
Test [12] can be described thus: small-molecule microarray binders of probe aDKK1, primary screen, biochemical, biotinylated probe, 635/667 nm fluorescence (AID 1099).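 Note: score merges 667nm spot fluorescence with signal to noise across triplicate slides; reference of the scale not given here.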 The note with it: higher = more signal.
A short description of test [13]: small-molecule microarray binders of probe aCHRDL2, primary screen, biochemical, biotinylated probe, 635/667 nm fluorescence (AID 1100). The note with it: higher = more signal.
Test [14] in a line: splicing luciferase reporter signal modulators, primary screen, spliceosome inhibition project, cell-based, HEK293, splice +/- reporter (AID 1101).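 Note: HEK293 cells carrying a splicing-competent luciferase reporter gene; test concentration not given here.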 To be noted: luminescence, 24 h, higher = more signal, called active from +8 up or from −8 down.
Test [15] addresses Fibroblast growth factor 10 (Homo sapiens) (UniProt O15520). The test is described as follows: FGF10 binders on small-molecule microarrays, primary screen, biochemical, small-molecule microarray, 635 nm fluorescence (AID 1102). To be noted: FGF10 binding, fluorescence 635 nm, higher = more signal.
The subject of test [16] is glycogen synthase kinase-3 (GSK3A per assay name; protocol says GSK3B). The test is described as follows: GSK3 binders on small-molecule microarrays, primary screen, biochemical, small-molecule microarray, 635 nm fluorescence, GSK3A (AID 1103). Note: the record names both GSK3A and GSK3B. To be noted: small-molecule microarray binding, fluorescence 635 nm; higher = more signal.
For test [17], the target named is Epidermal growth factor receptor (Homo sapiens) (UniProt P00533). Nature of the test: EGFR binders on small-molecule microarrays, primary screen, biochemical, small-molecule microarray, 635 nm fluorescence (AID 1104).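 Note: score merges 667 nm emission intensity with spot signal to noise over triplicate slides.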 The note with it: EGFR binding, higher = more signal.
The target of test [18] is Follistatin-related protein 3 (Homo sapiens) (UniProt O95633). Nature of the test: FSTL3 binders on small-molecule microarrays, primary screen, biochemical, small-molecule microarray, 635 nm fluorescence (AID 1105).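 Note: score merges emission near 667 nm and signal to noise per printed spot across three slides.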 The note with it: FSTL3 binding, higher = more signal.
Test [19] addresses Dickkopf-related protein 1 (Homo sapiens) (UniProt O94907). Nature of the test: DKK1 binders on small-molecule microarrays, primary screen, biochemical, small-molecule microarray, 635 nm fluorescence scan (AID 1106).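 Note: score merges emission near 667 nm with signal to noise over three replicate slides.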 The note with it: DKK1 binding, higher = more signal.
Test [20] concerns Inhibin beta A chain (activin A). The test is described as follows: INHBA (activin A) binders on microarrays, primary screen, biochemical, small-molecule microarray, 635 nm fluorescence scan (AID 1107).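 Note: mouse activin A protein probed at 4.33 µg/mL on printed slides; score merges bound-protein fluorescence near 667 nm with spot signal-to-noise.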 To be noted: small-molecule microarray binding, higher = more signal.

Neurogenic locus notch homolog protein 3 (Homo sapiens), sequence (Q9UM47 whole entry, looked up): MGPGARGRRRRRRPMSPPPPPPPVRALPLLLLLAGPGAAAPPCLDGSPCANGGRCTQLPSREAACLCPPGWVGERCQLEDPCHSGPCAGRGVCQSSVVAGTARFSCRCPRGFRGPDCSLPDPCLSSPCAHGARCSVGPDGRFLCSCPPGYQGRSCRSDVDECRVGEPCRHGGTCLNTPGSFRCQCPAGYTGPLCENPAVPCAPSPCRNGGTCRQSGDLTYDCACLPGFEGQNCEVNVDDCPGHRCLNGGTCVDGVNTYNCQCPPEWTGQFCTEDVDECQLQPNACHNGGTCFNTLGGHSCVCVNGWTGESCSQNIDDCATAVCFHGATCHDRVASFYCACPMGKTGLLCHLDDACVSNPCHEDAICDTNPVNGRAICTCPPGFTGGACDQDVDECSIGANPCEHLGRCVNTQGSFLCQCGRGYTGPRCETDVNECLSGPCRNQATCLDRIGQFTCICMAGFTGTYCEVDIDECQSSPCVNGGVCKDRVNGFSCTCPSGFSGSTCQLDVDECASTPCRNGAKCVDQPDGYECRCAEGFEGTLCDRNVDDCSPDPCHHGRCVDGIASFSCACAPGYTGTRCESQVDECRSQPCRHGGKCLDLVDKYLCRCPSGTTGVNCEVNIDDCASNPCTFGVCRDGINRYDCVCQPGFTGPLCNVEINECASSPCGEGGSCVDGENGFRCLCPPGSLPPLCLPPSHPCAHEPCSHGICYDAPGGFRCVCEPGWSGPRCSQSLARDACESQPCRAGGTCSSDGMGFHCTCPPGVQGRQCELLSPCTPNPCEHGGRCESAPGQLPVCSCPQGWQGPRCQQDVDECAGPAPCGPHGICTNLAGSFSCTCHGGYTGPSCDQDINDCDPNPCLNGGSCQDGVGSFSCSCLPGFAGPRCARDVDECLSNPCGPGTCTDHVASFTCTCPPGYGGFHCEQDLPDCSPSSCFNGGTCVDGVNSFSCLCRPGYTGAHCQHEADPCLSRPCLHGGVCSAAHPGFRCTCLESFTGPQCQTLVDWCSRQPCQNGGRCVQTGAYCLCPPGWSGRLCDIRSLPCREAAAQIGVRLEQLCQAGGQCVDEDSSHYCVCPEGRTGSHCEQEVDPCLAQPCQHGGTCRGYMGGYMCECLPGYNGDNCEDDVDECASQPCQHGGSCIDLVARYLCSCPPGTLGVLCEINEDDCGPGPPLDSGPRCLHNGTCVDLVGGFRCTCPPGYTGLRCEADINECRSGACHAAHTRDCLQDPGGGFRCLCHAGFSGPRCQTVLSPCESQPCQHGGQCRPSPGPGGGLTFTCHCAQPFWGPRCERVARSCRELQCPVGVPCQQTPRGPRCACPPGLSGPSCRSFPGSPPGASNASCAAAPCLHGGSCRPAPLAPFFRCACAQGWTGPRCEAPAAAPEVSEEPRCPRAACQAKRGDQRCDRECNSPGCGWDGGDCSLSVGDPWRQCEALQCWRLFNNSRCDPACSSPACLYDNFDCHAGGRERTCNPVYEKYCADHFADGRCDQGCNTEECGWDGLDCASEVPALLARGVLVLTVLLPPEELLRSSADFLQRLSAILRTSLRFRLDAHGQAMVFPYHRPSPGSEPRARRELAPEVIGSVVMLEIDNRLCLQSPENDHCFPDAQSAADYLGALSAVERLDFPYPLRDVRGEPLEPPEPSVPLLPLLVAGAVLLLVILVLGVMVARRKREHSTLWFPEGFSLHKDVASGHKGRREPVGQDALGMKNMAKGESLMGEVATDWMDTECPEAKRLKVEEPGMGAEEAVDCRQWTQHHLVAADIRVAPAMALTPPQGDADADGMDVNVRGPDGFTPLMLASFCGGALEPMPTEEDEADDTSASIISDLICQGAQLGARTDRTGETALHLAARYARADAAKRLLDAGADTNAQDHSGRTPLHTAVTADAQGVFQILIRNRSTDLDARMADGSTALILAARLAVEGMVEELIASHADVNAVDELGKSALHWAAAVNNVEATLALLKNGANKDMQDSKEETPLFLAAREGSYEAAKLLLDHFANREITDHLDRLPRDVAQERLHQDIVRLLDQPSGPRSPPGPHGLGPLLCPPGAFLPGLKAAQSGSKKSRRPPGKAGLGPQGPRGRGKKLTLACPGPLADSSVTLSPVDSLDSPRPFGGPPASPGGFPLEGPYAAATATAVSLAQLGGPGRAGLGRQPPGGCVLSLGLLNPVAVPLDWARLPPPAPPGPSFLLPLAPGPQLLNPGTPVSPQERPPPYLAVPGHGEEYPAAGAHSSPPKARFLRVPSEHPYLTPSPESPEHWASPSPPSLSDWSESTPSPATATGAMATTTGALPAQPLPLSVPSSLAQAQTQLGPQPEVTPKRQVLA
Follistatin-related protein 3 (Homo sapiens), sequence (O95633 whole entry, looked up): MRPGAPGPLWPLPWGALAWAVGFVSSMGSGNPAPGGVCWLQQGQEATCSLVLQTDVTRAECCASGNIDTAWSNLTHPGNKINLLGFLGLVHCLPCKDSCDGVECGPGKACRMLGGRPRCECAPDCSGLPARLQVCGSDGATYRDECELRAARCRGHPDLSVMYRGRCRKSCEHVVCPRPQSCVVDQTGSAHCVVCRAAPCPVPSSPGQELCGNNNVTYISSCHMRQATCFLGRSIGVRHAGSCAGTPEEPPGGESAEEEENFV
Torsin-1A-interacting protein 2 (Homo sapiens), sequence (Q8NFQ8 whole entry, looked up): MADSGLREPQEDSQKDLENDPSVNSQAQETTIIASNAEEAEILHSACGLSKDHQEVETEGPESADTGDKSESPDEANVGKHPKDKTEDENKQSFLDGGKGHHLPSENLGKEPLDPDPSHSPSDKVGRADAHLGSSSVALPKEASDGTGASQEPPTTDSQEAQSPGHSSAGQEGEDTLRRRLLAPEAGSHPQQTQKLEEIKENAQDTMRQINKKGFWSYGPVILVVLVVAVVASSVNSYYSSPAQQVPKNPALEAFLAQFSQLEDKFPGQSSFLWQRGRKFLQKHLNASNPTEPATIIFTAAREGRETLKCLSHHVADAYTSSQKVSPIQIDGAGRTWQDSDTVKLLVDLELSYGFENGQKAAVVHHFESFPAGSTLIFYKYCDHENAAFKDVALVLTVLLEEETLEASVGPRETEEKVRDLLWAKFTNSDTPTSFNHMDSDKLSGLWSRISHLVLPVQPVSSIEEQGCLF
Dickkopf-related protein 1 (Homo sapiens), sequence (O94907 whole entry, looked up): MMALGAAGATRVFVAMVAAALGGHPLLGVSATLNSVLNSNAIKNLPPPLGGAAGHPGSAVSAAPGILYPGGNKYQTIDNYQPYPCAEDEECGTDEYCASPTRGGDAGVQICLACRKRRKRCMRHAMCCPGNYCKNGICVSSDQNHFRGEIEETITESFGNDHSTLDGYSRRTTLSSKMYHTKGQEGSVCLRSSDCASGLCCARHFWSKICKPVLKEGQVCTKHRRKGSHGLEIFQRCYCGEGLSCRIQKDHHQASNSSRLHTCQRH
Epidermal growth factor receptor (Homo sapiens), sequence (P00533 whole entry, looked up): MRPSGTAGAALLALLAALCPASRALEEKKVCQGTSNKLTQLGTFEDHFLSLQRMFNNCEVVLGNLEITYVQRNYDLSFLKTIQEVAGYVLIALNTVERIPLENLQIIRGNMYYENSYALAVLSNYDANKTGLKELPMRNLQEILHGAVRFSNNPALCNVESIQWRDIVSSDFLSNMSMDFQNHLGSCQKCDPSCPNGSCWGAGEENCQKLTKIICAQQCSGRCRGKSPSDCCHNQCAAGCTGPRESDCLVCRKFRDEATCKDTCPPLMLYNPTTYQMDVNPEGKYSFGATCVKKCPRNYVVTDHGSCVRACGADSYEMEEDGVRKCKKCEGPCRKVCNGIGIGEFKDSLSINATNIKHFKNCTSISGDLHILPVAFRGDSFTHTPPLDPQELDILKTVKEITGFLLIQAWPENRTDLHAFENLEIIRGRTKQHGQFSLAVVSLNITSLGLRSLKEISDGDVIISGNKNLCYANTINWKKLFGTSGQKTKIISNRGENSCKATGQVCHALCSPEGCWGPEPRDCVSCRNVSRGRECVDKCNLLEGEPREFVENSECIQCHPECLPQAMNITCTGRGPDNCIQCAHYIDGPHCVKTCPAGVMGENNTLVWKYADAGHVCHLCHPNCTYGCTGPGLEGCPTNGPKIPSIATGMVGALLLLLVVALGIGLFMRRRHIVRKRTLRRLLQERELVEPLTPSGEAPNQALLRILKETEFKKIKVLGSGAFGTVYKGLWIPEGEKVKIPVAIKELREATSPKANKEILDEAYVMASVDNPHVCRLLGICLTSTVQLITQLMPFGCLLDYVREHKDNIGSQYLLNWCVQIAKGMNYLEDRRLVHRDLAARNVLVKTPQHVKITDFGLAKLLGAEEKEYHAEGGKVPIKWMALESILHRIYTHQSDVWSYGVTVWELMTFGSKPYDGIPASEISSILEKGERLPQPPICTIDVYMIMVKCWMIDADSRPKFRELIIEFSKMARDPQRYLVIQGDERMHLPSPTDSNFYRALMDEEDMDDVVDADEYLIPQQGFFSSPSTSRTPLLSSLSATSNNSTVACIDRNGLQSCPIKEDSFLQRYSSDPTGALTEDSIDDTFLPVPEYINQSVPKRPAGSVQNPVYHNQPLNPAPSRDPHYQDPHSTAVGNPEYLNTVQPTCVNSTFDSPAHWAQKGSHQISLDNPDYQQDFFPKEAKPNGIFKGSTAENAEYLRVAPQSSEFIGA
Fibroblast growth factor 10 (Homo sapiens), sequence (O15520 whole entry, looked up): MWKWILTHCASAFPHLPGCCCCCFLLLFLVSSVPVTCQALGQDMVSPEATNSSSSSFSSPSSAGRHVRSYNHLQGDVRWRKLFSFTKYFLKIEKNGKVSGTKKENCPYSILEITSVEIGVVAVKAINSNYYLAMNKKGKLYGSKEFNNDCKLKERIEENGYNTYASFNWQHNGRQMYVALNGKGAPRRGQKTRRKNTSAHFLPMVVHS

In the case of `C=C(CCCC)/C(=C/C[C@@H](OC(=O)c1ccncc1)c1ccccc1OCCO)c1cnc2ccccc2c1`, the composite z-score was 1.55 in test [1]; 1.26 in test [5]; -0.127 in [7]; 1.9 in [8]; 1.05 in test [9]; -0.0028 in test [10]. The composite z-score was determined as 1.26 in [11]; 0.276 in [12]; 0.178 in [13]; 1.44 in test [15]; 1.15 in test [16]; 1.02 in test [17]. The results for the composite z-score in test [18], in test [19] and in [20] were 1.33, 0.736 and 1.69, respectively. The z-score in test [2] is -0.868 (inactive); in test [3] it was -1.2 (inactive); in test [4] it was 1.65 (inactive); in test [6], 0.514 (inactive); in test [14], 1.03 (inactive).

As for `C=CCC(OC(C)=O)[C@@H]1[C@@H](N(Cc2cc3ccccc3o2)C(=O)c2ccc(C)cc2)c2cc(OCCCO)ccc2N1C(=O)Cc1ccc(OC)cc1` (stereo not given in full), the composite z-score in [1] was 0.23; in [5], 0.692; in [7], 0.0761; in [8], -0.0512; in [9], 0.233; in [10] it was -0.15. For the same compound, the composite z-score in test [11] was -0.0682; in [12] it was -0.199; in [13], 0.33; in [15], 0.289; in test [16] it was 0.121; in [17] it was -0.147. Also, the composite z-score in test [18] was 0.087; in [19], 0.0807; in [20], 1.01. Besides, the z-score in [2] was 0.0303 (inactive); in test [3], -0.841 (inactive); in test [4], -0.131 (inactive); in [6], 1.21 (inactive); in [14], -0.669 (inactive).

`CCCCC(=C=CC[C@@H](O)c1ccccc1OCCO)C[C@@H](O)COCc1ccccc1`: the composite z-score in test [1] was 1.13; in [5], 1.91; in [7], -0.166; in test [8], 0.404; in [9], 0.185; in test [10], -0.209. The composite z-score is 1.15 in [11]; -0.126 in test [12]; 0.142 in [13]; 0.114 in test [15]; -0.158 in [16]; -1.14 in test [17]. Also, the composite z-score was -0.126 in test [18], -0.498 in test [19] and 0.596 in [20]. Also, the z-score was -1.69 (inactive) in test [2]; -2.1 (inactive) in [3]; -1.26 (inactive) in test [4]; 1.31 (inactive) in [6]; -0.705 (inactive) in test [14].
